# Test results: PubChem BioAssay (NCATS)
# Records with an inconclusive call do not appear. A call without a number means that no potency is given here. Active and inactive are the calls of the source. Calls follow the shape of the dose curve; as a rule, active = well fitted activation curve with a large enough effect; inconclusive = small, poorly fitted or top-dose-only effect; inactive = flat fitted curve, though single readings scatter. Where a SMILES comes first, the peptide text is derived from it. [ ]: non-standard residue; d: D form. Ala(indol-2-yl) = N[C@@H](Cc1cc2ccccc2[nH]1)C(=O)O; Aib = CC(C)(N)C(=O)O
# Assay: Primary redox qHTS assay for identification of artifact compounds. (AID 1845223)
# Conditions: Amplex Red/HRP redox cycling with DTT, fluorescence; series mostly up to 53.8 µM
# Outline: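 Redox-cycling detection via DTT (250 uM final) oxidation coupled to Amplex Red (25 uM)/HRP (250 mU/mL) in HBSS. 15 min preincubation plus 30 min after DTT, room temperature. Ex/Em 525/598 nm; 4-parameter Hill fit against DMSO and 10 uM DA3003.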
Structure (SMILES),Potency,redox activity (% of DA3003)
C[C@H]1O[C@@H](O[C@H]2CC[C@]3(C=O)C4CC[C@]5(C)[C@@H](C6=CC(=O)OC6)CC[C@]5(O)[C@@H]4CC[C@]3(O)C2)C[C@@H](O)[C@@H]1O (some centres undefined),inactive,
CC1=CC2OC3[C@H](O)C[C@@](C)([C@]34CO4)[C@@]2(CO)[C@H](O)C1=O (some centres undefined),inactive,
COC1CC(O[C@H]2CC[C@@]3(C)C(CCC4C3CC[C@]3(C)[C@@H](C5=CC(=O)OC5)CC[C@]43O)C2)OC(C)C1O (some centres undefined),inactive,
CC(C)(C)[C@]1(O)C[C@@H]2OC(=O)C[C@@]23C(=O)O[C@@H]2OC(=O)[C@@H](O)[C@]213,inactive,
C[C@H]1C/C=C/[C@H]2[C@@H]3O[C@]3(C)[C@@H](C)[C@H]3[C@H](Cc4ccccc4)NC(=O)[C@]32OC(=O)O/C=C/[C@@](C)(O)C1=O,inactive,
CNC(=O)c1cc(C#N)cc(C)c1NC(=O)c1cc(Br)nn1-c1ncccc1Cl,inactive,
OCc1nnc2n1-c1ccc(Cl)cc1C(c1ccccc1Cl)=NC2,inactive,
CN[C@@H]1C[C@H]2O[C@@](C)([C@@H]1OC)n1c3ccccc3c3c4c(c5c6ccccc6n2c5c31)C(=O)NC4,inactive,
CO[C@@H]1C[C@H](O[C@H]2CC[C@@]3(C)C(CCC4C3CC[C@]3(C)[C@@H](C5=CC(=O)OC5)[C@@H](OC(C)=O)CC43O)C2)O[C@H](C)[C@@H]1O[C@H]1O[C@H](CO[C@@H]2O[C@H](CO)[C@@H](O)[C@H](O)[C@H]2O)[C@@H](O)[C@H](O)[C@H]1O (some centres undefined),,15.6% [at 11.5 µM] (inactive)
CC(=O)O[C@@H]1[C@@H](O)[C@H]2O[C@@H]3C=C(C)[C@@H](O)C[C@]3(CO)[C@]1(C)[C@]21CO1,inactive,
CO[C@H]1C[C@H](O[C@H]2CC[C@@]3(C)C(=CCC4C3CC[C@]3(C)[C@@H](C5=CC(=O)OC5)CC[C@]43O)C2)O[C@@H](C)[C@@H]1O[C@@H]1O[C@H](CO[C@@H]2O[C@H](CO)[C@@H](O)[C@H](O)[C@H]2O)[C@@H](O)[C@H](O)[C@H]1O (some centres undefined),,8.54% [at 11.5 µM] (inactive)
C=C1[C@@H](C)[C@H]2[C@H](Cc3ccccc3)NC(=O)[C@]23[C@H](OC(C)=O)/C=C/[C@](C)(O)C(=O)[C@@H](C)C/C=C/[C@H]3[C@@H]1O,inactive,
c1cncc(OC[C@@H]2CCN2)c1,inactive,
CC(=O)OC[C@]12C[C@H](OC(=O)CC(C)C)C(C)=C[C@H]1O[C@@H]1[C@H](O)C[C@@]2(C)[C@]12CO2,inactive,
C[N@@+]1(CC2CC2)CC[C@]23c4c5ccc(O)c4O[C@H]2C(=O)CC[C@@]3(O)[C@H]1C5,inactive,
COc1ccc2c3c([nH]c2c1)C(C=C(C)C)N1C(=O)C2CCCN2C(=O)C1C3 (centres undefined),inactive,
CC(=O)OC[C@]12C[C@H](OC(=O)CC(C)C)C(C)=C[C@H]1O[C@@H]1[C@H](O)[C@@H](O)[C@@]2(C)[C@]12CO2,inactive,
CC(C)(NC(=O)[C@@H](N)Cc1ccc(O)cc1)C(=O)N[C@@H](Cc1cc2ccccc2[nH]1)C(=O)N[C@@H](Cc1ccccc1)C(=O)O (H-Y[Aib][Ala(indol-2-yl)]F-OH),,9.88% [at 11.5 µM] (inactive)
C[C@]12CC[C@H](O)C[C@H]1CC[C@@H]1[C@@H]2[C@H](O)C(=O)[C@]2(C)[C@@H](c3ccc(=O)oc3)CC[C@]12O,inactive,
CC[C@H]1C2CC3[C@@H]4N(C)c5ccccc5[C@]45C[C@@H]([C@H]2[C@H]5O)N3[C@@H]1O,inactive,
CC(=O)OC[C@]12C[C@H](OC(=O)CC(C)C)C(C)=C[C@H]1O[C@@H]1[C@H](O)[C@@H](OC(C)=O)[C@@]2(C)[C@@]12CO2,inactive,
CC1=C[C@H]2O[C@@H]3C[C@H]4OC(=O)/C=C/C=C/C(=O)OCC/C(C)=C/C(=O)OC[C@@]2(CC1)[C@]4(C)[C@]31CO1,inactive,
C=C(CO)C(=O)O[C@H]1CC(=C)[C@@H]2C[C@H](O)C(=C)[C@@H]2[C@H]2OC(=O)C(=C)[C@@H]21,inactive,
O=C(OC[C@H]1O[C@@H](Oc2ccc(O)cc2CO)[C@H](O)[C@@H](O)[C@@H]1O)c1ccccc1,inactive,
CC(=O)OC[C@]12C[C@H](O)C(C)=C[C@H]1O[C@@H]1[C@H](O)[C@@H](O)[C@@]2(C)[C@]12CO2,inactive,
CC[C@H]1C[C@@H]2CC[C@@H](O2)[C@@H](C)C(=O)O[C@H](CC)C[C@H]2CC[C@H](O2)[C@H](C)C(=O)O[C@@H](C)C[C@@H]2CC[C@@H](O2)[C@@H](C)C(=O)O[C@H](CC)C[C@H]2CC[C@H](O2)[C@H](C)C(=O)O1,inactive,
CC(=O)OC[C@]12C[C@H](O)C(C)=C[C@H]1O[C@@H]1[C@H](O)[C@@H](OC(C)=O)[C@@]2(C)[C@]12CO2,inactive,
C[C@H]1O[C@@H](n2cnc3c(N)ncnc32)C[C@@H]1O,inactive,
CO[C@H]1[C@@H](O)[C@@H](C)O[C@@H](O[C@@H]2C=C3C(OC(C)=O)CC4(O)C(CC[C@]5(C)[C@@H](C6=CC(=O)OC6)CC[C@]45O)[C@@]3(C)CC2)[C@@H]1O (some centres undefined),inactive,
